HCMV antiviral: qHTS Assay for inhibitors of the human cytomegalovirus (HCMV) | HFF cells, HCMV-luciferase reporter, 72 h; hits give low values | activity change, negative = inhibition, % at 57.5 µM | actives 4.5% (n = 410,000) | AID 1259415, 2018; in the data active means activity change below about -60%; inconclusive means no clear call, values can overlap the other calls; inactive means above about -39%
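Two compound doses tested in HFFs infected with HCMV-luciferase, MOI 1 PFU/cell, 72 h at 37C. Lysate luminescence read with OneGlo; data normalized against buffer-only and 10uM Salinomycin inhibitor controls.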
Vaccinia mCherry: qHTS for Stage-Specific Inhibitors of Vaccinia Orthopoxvirus: mCherry Reporter Primary qHTS | Vaccinia virus mCherry reporter infection, fluorescence | Potency, µM (doses to about 36.5 µM), inactives show top-dose activity change, negative = inhibition, hits mostly inhibitors | actives 0.63% (n = 310,000) | AID 720579, 2013; calls by dose curve; tested in A549 cells; further: potency means the concentration at half of the fitted maximal effect; nearly all actives have a fitted effect of over 35% in size
Vaccinia Venus: qHTS for Stage-Specific Inhibitors of Vaccinia Orthopoxvirus: Venus Reporter Primary qHTS | actives 0.46% (n = 330,000) | Vaccinia virus Venus reporter expression, fluorescence | Potency, µM (series often up to 36.5 µM), without a hit: top-dose activity change, negative = inhibition, usual class: inhibitors; calls by dose curve; tested in A549 cells; further: potency means the concentration at half of the fitted maximal effect; nearly all actives have a fitted effect of over 30% in size
Lassa entry inh: qHTS for Inhibitors of binding or entry into cells for Lassa Virus; Lassa virus pseudotype entry inhibition, cell reporter; Potency, µM (highest dose often 37.9 µM), inactives show at the top dose activity change, negative = inhibition, usual class: inhibitors; actives 1.2% (n = 300,000); AID 540256, 2011; calls by dose curve; tested in HEK293 cells; further: potency means the concentration at half of the fitted maximal effect; nearly all actives have a fitted effect of over 50% in size
MARV entry inh: qHTS for inhibitors of binding or entry into cells for Marburg Virus | Marburg virus pseudotyped entry inhibition, cell reporter | Potency, µM (series often up to 37.8 µM), for inactives: at the highest dose activity change, negative = inhibition, hits mostly inhibitors | actives 1.8% (n = 300,000) | AID 540276, 2011; calls by dose curve; tested in HEK293 cells; further: potency means the concentration at half of the fitted maximal effect
HCV inhibitor: qHTS Assay for Inhibitors of Hepatitis C Virus (HCV); Huh7.5.1 HCVcc-Cre infection, luciferase reporter, 44 h; actives 3.4% (n = 340,000); Potency, µM (titrated, usually from 41.8 µM), for inactives: at the top dose activity change, negative = inhibition, usual class: inhibitors; active means well fitted inhibition curve with a large enough effect; inconclusive means small, poorly fitted or top-dose-only effect, or another doubt; inactive means no such curve, though single readings can be large or run the other way; further: potency means the concentration at half of the fitted maximal effect
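Seed cells (1,000/well) for 4 h; treat with compound and infect with HCVcc-Cre, moi about 0.5. Incubate 44 h, then detect luciferase activity.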
* marks the source's active call; other numbers are inactive results; i = inactive; ? = inconclusive; . = not tested or not shown; + = active, no number; [ ] = dose if it differs, or a comment. Shown are actives, neighbours in structure and some others; about 7.8% of the full set was active somewhere. On the % scale 0 is the no-effect control and ±100 the full control effect.

SMILES | HCMV antiviral | Vaccinia mCherry | Vaccinia Venus | Lassa entry inh | MARV entry inh | HCV inhibitor
Cc1ccc(-c2c[n+](CC(=O)Nc3c(C)cccc3C)c3n2CCC3)cc1 | -68* | . | . | . | . | 2%
O=C(Nc1cnc2ccccc2c1)c1ccncc1 | 53 | -2% | -19% | . | . | 15%
O=C(c1cc(C2CC2)nn1-c1ccccc1)N1CCN(Cc2ccc(Cl)cc2)CC1 | -31 | . | . | . | . | 7.1µM*
CCC(=O)Nc1nc(-c2ccc3c(c2)CC(C)N3S(C)(=O)=O)cs1 (centres undefined) | -22 | i | -21% | -30%[46.1 µM] | ? | ?
Cc1ccc(S(=O)(=O)CC(O)COc2ccc(C#N)cc2)cc1 (centres undefined) | -70* | -17% | -5% | -2% | -16%[46.1 µM] | 12%
CCCC(=O)Nc1nc(-c2ccc3c(c2)CCN3S(C)(=O)=O)cs1 | -35 | -14% | -24% | -2% | -17% | 13µM*
CC(NC(=O)CCC(=O)Nc1ccccc1O)c1ccccc1 (centres undefined) | -2 | -4%[7.34 µM] | -17%[7.34 µM] | -14% | -5%[46.1 µM] | 9%
Cn1cc(CN(C(=O)Nc2ccc(Cl)c(Cl)c2)C2CCCCC2)c2ccccc21 | 28 | -28% | -10% | 0%[46.1 µM] | -3%[46.1 µM] | .
COc1cccc(OCc2cc(C(=O)N(C)Cc3nc(C)cs3)no2)c1 | 59 | -25% | -9% | ? | -16% | -2%
C/C(=N\NC(=O)c1c[nH]c2ccccc12)c1ccccn1 | -82* | 10µM* | ? | 2µM* | ? | ?
CCN(CC)Cc1cc(C(C)=O)ccc1OCC(C)C | 40 | -11% | -9% | -2% | 15% | -22%
O=C(Nc1ccc([N+](=O)[O-])cc1)Nc1ccc(N2CCOCC2)c2nonc12 | ? | ? | 10µM* | . | . | -16%
Cc1ccc(C(=O)Nc2ccc(NC(=O)c3cccs3)cc2)cc1[N+](=O)[O-] | -30 | . | . | . | . | -20%
C/C(=N\Nc1ccccn1)c1cccs1 | 114 | -5% | -5% | . | -12%[46.1 µM] | 10µM*
COc1cccc2sc(N(CCN(C)C)C(=O)c3ccc(S(=O)(=O)N4CCCC4)cc3)nc12 | 31 | -16% | -3% | -16% | -2% | 16%
c1ccc2c(c1)[nH]c1c(N3CCSCC3)ncnc12 | -32 | . | . | 6% | -11% | 13µM*
CCOc1cc(/C=C2\SC(=N)N(c3nccs3)C2=O)ccc1OCCN1CCOCC1 | -70* | 11µM* | ? | ? | ? | -11%
Fc1ccc(NCc2ccccc2-c2nnc(-c3ccccc3Cl)o2)cc1Cl | 35 | -11% | -12% | 1%[46.1 µM] | ? | .
CCc1ccc(NC(=O)CCC(=O)N2CCSc3ccccc32)cc1 | -17 | -12% | -3% | . | . | -23%
CCCCCc1c(-c2ccc(F)cc2)ncn1CCc1ccccc1OC | -28 | ? | -27% | . | . | .
COc1ccc(C(=O)NCC(c2cccnc2)N2CCN(c3ccc(F)cc3)CC2)cc1 (centres undefined) | -12 | -14% | -23% | -15%[46.1 µM] | . | .
CC(C)(C)c1ccc(C(=O)NNc2ncccc2-n2cccc2)cc1 | -60* | . | . | . | . | -11%
NC(=O)c1c(NC(=O)c2cccs2)sc2c1CCCCCC2 | 9 | ? | -27% | ? | ? | 10µM*
COc1cccc(CSc2nnc(C(F)(F)F)n2Cc2ccc(F)cc2)c1 | 0 | . | . | ? | 5% | -8%
Cn1ccsc1=NC(=O)c1ccc([N+](=O)[O-])o1 | -91* | . | . | . | . | ?
SMILES | HCMV antiviral | Vaccinia mCherry | Vaccinia Venus | Lassa entry inh | MARV entry inh | HCV inhibitor
NS(=O)(=O)c1ccc(Nc2cc(-c3ccc(O)c(F)c3)[nH]n2)cc1 | . | . | . | 22% | . | .
CC(C)(C)C(=O)Nc1nc2cc3c(cc2s1)OCO3 | -73* | . | . | . | . | ?
COCC(=O)Nc1cc(Cl)ccc1C | -31 | -11% | 0% | 16% | 16%[46.1 µM] | -3%
N#Cc1cc2c(=O)n3ccccc3nc2n(-c2ccc(Cl)cc2)c1=O | -60* | -3% | 4% | . | . | 10%
CC(=O)c1cc(-c2ccccc2)n(CC(=O)NC2CCCCCC2)c1C | + | -23% | -15% | 13%[46.1 µM] | . | .
COc1cc(OC)c(NC(=O)c2ccc(F)cc2)cc1Cl | -39 | -9% | -18% | 16% | -20%[46.1 µM] | -28%
CCOC(=O)[C@]12Cc3ccccc3[C@H]1N(Cc1ccccc1)C(=O)c1cc(OC)ccc12 | 12 | 12% | -5% | . | . | .
CCc1cccc2c(C(=O)CN3C(=O)NC4(CCCCCC4)C3=O)c[nH]c12 | -87* | -12% | ? | ? | ? | 2.5µM*
CCSc1nc2c(c(=O)[nH]c(=O)n2C)n1Cc1ccc(Cl)cc1 | -21 | . | -3% | 3% | ? | -9%
c1ccc2c(c1)CCN(c1nc3cc4c(cc3s1)OCCO4)C2 | -90* | . | . | 4.6µM* | ? | ?
N#Cc1c(Cl)nc2c(c1C#N)CCCC2 | -75* | -7% | -20% | 9% | 16% | -20%
C[C@H]1CN(CCc2ccccc2)C(=O)[C@@H]1CC(=O)Nc1ccccc1 | -75* | -4% | -9% | . | . | .
CCCCNC(=O)C1CCN(c2nc3ccccc3nc2C(F)(F)F)CC1 | 0 | 4% | -4% | 18%[46.1 µM] | . | .
O=C(Nc1ccc(OC(F)(F)F)cc1)C1CCCN(C(=O)c2ccc(Cl)cc2)C1 (centres undefined) | -39 | . | . | . | . | 7.9µM*
Cn1c(C(=O)Nc2ccc(OC(F)(F)F)cc2)cc2c(=O)n3ccccc3nc21 | -31 | ? | ? | -25%[46.1 µM] | . | .
C=C(C)Cn1c(SCC(=O)Nc2cccc(Cl)c2)nc2sc3c(c2c1=O)CCCC3 | -2 | -16% | -11% | 12%[46.1 µM] | 15%[46.1 µM] | .
Cc1cccc(Oc2ccc(NC(=O)c3ccccc3C(=O)O)cc2)c1C | -26 | ? | -16% | 5% | 0%[46.1 µM] | -1%
O=C(Nc1cccc(Br)c1)c1cc(S(=O)(=O)N2CCCCC2)c[nH]1 | 49 | -4% | -2% | 15%[46.1 µM] | . | .
CCC1(C2CCN(C(=O)c3ccccc3C(C)=O)CC2)NC(=O)N(CCc2scnc2C)C1=O (centres undefined) | . | -15% | -16% | . | . | .
CCN(CC)CCCNC(=O)c1ccc2nc(N3CCCCC3)sc2c1 | 64 | -7% | 0% | ? | ? | .
